# In PubChem BioAssay (Tox21):
# Where “and” joins values, the source holds several entries; their conditions need not be identical. Equal entries are not always repeated. A number with no mark means an inactive call. Results filed as inconclusive are left out. A call without a number means that no potency is given here. Calls of active or inactive are those of the source. Calls follow the shape of the dose curve; as a rule, active = well fitted curve in the direction sought with a large enough effect in the repeat runs; inconclusive = weak or mixed curves; inactive = no such curve, though single readings can be large; an effect the other way counts as inactive or inconclusive.
# Legend:
# [1] = A CellTox Green Cytotoxicity Assay to monitor cytotoxicity in HEK293 cells - 40 hour (AID 1224871); also: nearly all actives have a fitted effect of over 45% in size
# Method in brief: (§1)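 Read-out: fluorescence of a cell-impermeant cyanine dye staining DNA of dead cells, proportional to cytotoxicity. HEK293, 600 cells/well with reagent, compound (23 nL DMSO) added after 5 h; reads at 0, 8, 16, 24, 32, 40 h.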
# [2] = qHTS RealTime-Glo MT Cell Viability Assay in HepG2 cells - 8 hour (AID 1224873); also: nearly all actives have a fitted effect of over 55% in size
# Method in brief: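 Real-time viability: cells seeded at 600 per well together with NanoLuc and cell-permeant prosubstrate, compounds added after 5 h incubation. Luminescence tracked at 0, 8, 16, 24, 32 and 40 h of exposure.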
# [3] = qHTS RealTime-Glo MT Cell Viability Assay in HEK293 cells - 40 hour (AID 1224874); conditions: RealTime-Glo luminescence; max response: stronger effect = lower value; also: nearly all actives have a fitted effect of over 50% in size; also: potency is read from the fitted curve at half-maximal effect
# Method in brief: (§2)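 Luminescence readout at each listed time point; HEK293, 600 cells/well, RealTime-Glo MT reagent added with cells; compounds pinned (23 nL in DMSO) after 5 h at 37 C; continuous culture at 37 C.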
# [4] = A CellTox Green Cytotoxicity Assay to monitor cytotoxicity in HEK293 cells - 24 hour (AID 1224875); also: series mostly up to about 77 µM; nearly all actives have a fitted effect of over 45% in size
# Method in brief: as §1
# [5] = A CellTox Green Cytotoxicity Assay to monitor cytotoxicity in HepG2 cells - 16 hour (AID 1224876); also: nearly all actives have a fitted effect of over 45% in size; also: potency is read from the fitted curve at half-maximal effect
# Method in brief: (§3)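 HepG2, 600 cells/well premixed w/ CellTox Green; 5 h settle, 37 C/5% CO2; pintool cpd add (DMSO); 37 C, 40 h; fluorescence read at 0, 8, 16, 24, 32, 40 h.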
# [6] = A CellTox Green Cytotoxicity Assay to monitor cytotoxicity in HepG2 cells - 24 hour (AID 1224878); also: nearly all actives have a fitted effect of over 45% in size; also: potency is read from the fitted curve at half-maximal effect
# Method in brief: as §3
# [7] = A CellTox Green Cytotoxicity Assay to monitor cytotoxicity in HepG2 cells - 40 hour (AID 1224879); also: nearly all actives have a fitted effect of over 40% in size; also: potency is read from the fitted curve at half-maximal effect
# Method in brief: as §3
# [8] = qHTS RealTime-Glo MT Cell Viability Assay in HEK293 cells - 0 hour (AID 1224880); also: nearly all actives have a fitted effect of over 45% in size; also: potency is read from the fitted curve at half-maximal effect
# Method in brief: as §2
# [9] = A CellTox Green Cytotoxicity Assay to monitor cytotoxicity in HEK293 cells - 32 hour (AID 1224881); also: nearly all actives have a fitted effect of over 40% in size
# Method in brief: as §1
# [10] = A CellTox Green Cytotoxicity Assay to monitor cytotoxicity in HepG2 cells - 0 hour (AID 1224882); also: nearly all actives have a fitted effect of over 35% in size
# Method in brief: as §3
# [11] = A CellTox Green Cytotoxicity Assay to monitor cytotoxicity in HEK293 cells - 8 hour (AID 1224884); also: nearly all actives have a fitted effect of over 35% in size
# Method in brief: as §1
# [12] = A CellTox Green Cytotoxicity Assay to monitor cytotoxicity in HEK293 cells - 16 hour (AID 1224888); also: nearly all actives have a fitted effect of over 35% in size
# Method in brief: as §1
# [13] = qHTS RealTime-Glo MT Cell Viability Assay in HepG2 cells - 0 hour (AID 1224889); also: nearly all actives have a fitted effect of over 50% in size
# Method in brief: (§4)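 Viability was tracked continuously by NanoLuc luminescence from prosubstrate reduced by living HepG2 cells, at successive time points over 40 h of compound exposure. Cells with reagent were preincubated 5 h at 37 °C before compound addition.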
# [14] = A CellTox Green Cytotoxicity Assay to monitor cytotoxicity in HepG2 cells - 8 hour (AID 1224890); also: nearly all actives have a fitted effect of over 45% in size; also: potency is read from the fitted curve at half-maximal effect
# Method in brief: as §3
# [15] = qHTS RealTime-Glo MT Cell Viability Assay in HepG2 cells - 32 hour (AID 1224877); also: nearly all actives have a fitted effect of over 55% in size; also: potency is read from the fitted curve at half-maximal effect
# Method in brief: as §4
# [16] = A CellTox Green Cytotoxicity Assay to monitor cytotoxicity in HepG2 cells - 32 hour (AID 1224883); also: nearly all actives have a fitted effect of over 50% in size; also: potency is read from the fitted curve at half-maximal effect
# Method in brief: as §3
# [17] = qHTS RealTime-Glo MT Cell Viability Assay in HepG2 cells - 16 hour (AID 1224885); also: nearly all actives have a fitted effect of over 50% in size
# Method in brief: as §4
# [18] = qHTS RealTime-Glo MT Cell Viability Assay in HEK293 cells - 16 hour (AID 1224872); also: nearly all actives have a fitted effect of over 50% in size; also: potency is read from the fitted curve at half-maximal effect
# Method in brief: (§5)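 Viability tracked continuously by luminescence as live cells reduce a prosubstrate for NanoLuc; HEK293 cells preincubated 5 h, compound-treated at 37 C, and read at 0, 8, 16, 24, 32 and 40 h.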
# [19] = qHTS RealTime-Glo MT Cell Viability Assay in HEK293 cells - 24 hour (AID 1224886); also: nearly all actives have a fitted effect of over 50% in size; also: potency is read from the fitted curve at half-maximal effect
# Method in brief: as §5
# [20] = qHTS RealTime-Glo MT Cell Viability Assay in HEK293 cells - 8 hour (AID 1224887); also: nearly all actives have a fitted effect of over 50% in size; also: potency is read from the fitted curve at half-maximal effect
# Method in brief: as §2
structure (smiles),measurement,setting,value
O=C(NOCC1CC1)c1ccc(F)c(F)c1Nc1ccc(I)cc1Cl,Potency,[1],inactive
same,Potency,[2],inactive
same,Potency,[3],23.9 µM (active)
same,Potency,[4],inactive
same,Potency,[5],inactive
same,Potency,[6],42.5 nM (active)
same,Potency,[7],107 nM (active)
same,Potency,[8],16.9 µM (active)
same,Potency,[9],inactive
same,Potency,[10],inactive
same,Potency,[11],inactive
same,Potency,[12],inactive
same,Potency,[13],inactive
same,Potency,[14],inactive
C/C(=C(/OCCOc1ccc(Cl)cc1)c1ccc(Cl)cc1Cl)n1ccnc1,Potency,[1],inactive
same,Potency,[2],inactive
same,Potency,[4],inactive
same,Potency,[5],inactive
same,Potency,[15],inactive
same,Potency,[6],inactive
same,Potency,[7],inactive
same,Potency,[8],inactive
same,Potency,[9],inactive
same,Potency,[10],inactive
same,Potency,[16],inactive
same,Potency,[17],inactive
same,Potency,[12],inactive
same,Potency,[13],inactive
same,Potency,[14],inactive
CCCCCCOC(=O)c1ccc(O)cc1,Potency,[18],43.7 µM (active) and 21.9 µM (active)
same,Potency,[2],inactive
same,Potency,[3],43.7 µM (active) and 21.9 µM (active)
same,Potency,[4],inactive
same,Potency,[5],8.71 µM (active)
same,Potency,[15],inactive
same,Potency,[6],43.7 µM (active) and 9.77 µM (active)
same,Potency,[7],43.7 µM (active) and 11 µM (active)
same,Potency,[8],inactive
same,Potency,[10],inactive
same,Potency,[16],43.7 µM (active) and 7.76 µM (active)
same,Potency,[11],inactive
same,Potency,[17],inactive
same,Potency,[19],43.7 µM (active) and 24.5 µM (active)
same,Potency,[20],43.7 µM (active) and 24.5 µM (active)
same,Potency,[12],inactive
same,Potency,[13],inactive
same,Potency,[14],inactive
COc1cccc(N)c1,Potency,[18],inactive
same,Potency,[2],inactive
same,max response,[3],-1.08%
same,Potency,[4],inactive
same,Potency,[5],inactive
same,Potency,[15],inactive
same,Potency,[6],inactive
same,Potency,[7],inactive
same,Potency,[8],inactive
same,Potency,[10],inactive
same,Potency,[16],inactive
same,Potency,[11],inactive
same,Potency,[17],inactive
same,Potency,[20],inactive
same,Potency,[12],inactive
same,Potency,[13],inactive
same,Potency,[14],inactive
CCCC/C=C/CCCCO,Potency,[18],inactive
same,Potency,[2],inactive
same,max response,[3],5.87%
same,Potency,[4],inactive
same,Potency,[5],inactive
same,Potency,[15],inactive
same,Potency,[6],inactive
same,Potency,[7],inactive
same,Potency,[8],inactive
same,Potency,[9],inactive
same,Potency,[10],inactive
same,Potency,[17],inactive
same,Potency,[19],inactive
same,Potency,[20],inactive
same,Potency,[12],inactive
same,Potency,[13],inactive
same,Potency,[14],inactive
Cc1cc(=O)oc2cc(N(C)C)ccc12,Potency,[1],inactive
same,Potency,[4],inactive
same,Potency,[5],inactive
same,Potency,[15],inactive
same,Potency,[6],inactive
same,Potency,[7],inactive
same,Potency,[9],inactive
same,Potency,[10],inactive
same,Potency,[16],inactive
same,Potency,[20],inactive
same,Potency,[12],inactive
same,Potency,[13],inactive
same,Potency,[14],inactive
NNC(=O)c1cccc(C(=O)NN)c1,Potency,[18],inactive
same,Potency,[2],inactive
same,max response,[3],-2.8%
same,Potency,[4],inactive
same,Potency,[5],inactive
same,Potency,[15],inactive
same,Potency,[6],inactive
same,Potency,[7],inactive
same,Potency,[8],inactive
same,Potency,[9],inactive
same,Potency,[10],inactive
same,Potency,[16],inactive
same,Potency,[11],inactive
same,Potency,[17],inactive
same,Potency,[19],inactive
same,Potency,[20],inactive
same,Potency,[12],inactive
same,Potency,[13],inactive
same,Potency,[14],inactive
NNc1nc(-c2ccc([N+](=O)[O-])cc2)cs1,Potency,[1],inactive
same,Potency,[3],24.5 µM (active)
same,Potency,[4],inactive
same,Potency,[5],inactive
same,Potency,[6],inactive
same,Potency,[7],inactive
same,Potency,[8],inactive
same,Potency,[9],inactive
same,Potency,[10],inactive
same,Potency,[16],inactive
same,Potency,[19],24.5 µM (active)
same,Potency,[20],inactive
same,Potency,[12],inactive
same,Potency,[13],inactive
same,Potency,[14],inactive
COc1cccc2c1C(=O)c1c(O)c3c(c(O)c1C2=O)C[C@@](O)(C(=O)CO)C[C@@H]3O[C@H]1C[C@H](N)[C@H](O[C@@H]2CCCCO2)[C@H](C)O1,Potency,[1],inactive
same,Potency,[3],0.19 µM (active)
same,Potency,[4],inactive
same,Potency,[5],23.9 µM (active)
same,Potency,[15],1.9 µM (active)
same,Potency,[6],9520 nM (active)
same,Potency,[7],1510 nM (active)
same,Potency,[8],inactive
same,Potency,[9],inactive
same,Potency,[16],1.69 µM (active)
same,Potency,[11],inactive
same,Potency,[19],0.338 µM (active)
same,Potency,[20],inactive
same,Potency,[12],inactive
same,Potency,[13],inactive
same,Potency,[14],23.9 µM (active)
CCCCCOc1ccccc1/C(=C\SC)n1ccnc1,Potency,[1],inactive
same,Potency,[2],inactive
same,Potency,[4],inactive
same,Potency,[5],inactive
same,Potency,[6],inactive
same,Potency,[8],inactive
same,Potency,[9],inactive
same,Potency,[10],inactive
same,Potency,[16],inactive
same,Potency,[11],inactive
same,Potency,[17],inactive
same,Potency,[12],inactive
same,Potency,[13],inactive
same,Potency,[14],inactive
CC(C)C(C)(C)C(C)(C)C(C)(C)S,Potency,[1],inactive
same,Potency,[2],inactive
same,Potency,[4],inactive
same,Potency,[5],inactive
same,Potency,[6],inactive
same,Potency,[7],inactive
same,Potency,[8],inactive
same,Potency,[9],inactive
same,Potency,[10],inactive
same,Potency,[16],inactive
same,Potency,[19],inactive
same,Potency,[14],inactive
C/C=C(\C)C(=O)OCc1ccccc1,Potency,[18],inactive
same,Potency,[2],inactive
same,max response,[3],-2.09%
same,Potency,[4],inactive
same,Potency,[5],inactive
same,Potency,[15],inactive
same,Potency,[6],inactive
same,Potency,[7],inactive
same,Potency,[9],inactive
same,Potency,[10],inactive
same,Potency,[16],inactive
same,Potency,[19],inactive
same,Potency,[20],inactive
same,Potency,[12],inactive
same,Potency,[13],inactive
same,Potency,[14],inactive
